Where a name gives a salt, the structure may show the parent alone. ± gives the standard deviation or the standard deviation of the averaged measurements.

Common to all, as to settings: 25 µM; exposure: 24-48 hpf
Assay [1] has as its system Danio rerio Tg(wt1b:EGFP) embryo, pronephros. Put plainly: glomerular separation, fold change vs DMSO control; higher = glomeruli further apart (abnormal). A digest of the protocol: (§1)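 Distances and angles describing the pronephros were computed by a Fiji macro from 16 reference points set manually on maximum projections of dorsal images. These images came from dechorionated Tg(wt1b:EGFP) zebrafish embryos held in agarose-filled 96-well plates after exposure to 25 μM compound in 0.5% DMSO, in HEPES-buffered E3 with 0.003% PTU, from 24 to 48 hpf at 28.5°C. Any value more than 2 SD from the feature mean was excluded. Features are stated as fold change relative to the mean of same-day DMSO-treated embryos.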

Assay [2] has the same test system. Put plainly: glomerular width (mean of left and right), fold change vs DMSO control; higher = wider glomerulus. A digest of the protocol:
as §1

For assay [3] the test system is unchanged. Put plainly: fraction of imaged embryos annotated as normal kidney; higher = less nephrotoxic; extreme values may be limits of the assay. A digest of the protocol:
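Embryos of the Tg(wt1b:EGFP) zebrafish line were dechorionated and held in 12-well plates with 25 μM compound in 0.5% DMSO and 5 mM HEPES-buffered E3 containing 0.003% PTU, from 24 to 48 hpf at 28.5°C. Larvae were then anaesthetised with tricaine, set dorsal side up in agarose-filled 96-well plates, and their pronephroi imaged by widefield fluorescence at 470 nm over 10 z-slices. Each value is the fraction of embryos per treatment placed in the normal-kidney category after manual annotation of maximum projections.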

Assay [4] shares this test system. Put plainly: pronephric angle neck segment to proximal convoluted tubule (mean of left and right), fold change vs DMSO control; higher = larger pronephric angle. A digest of the protocol: as §1

Compound `CC[N+](CC)(CC)CCOc1cccc(OCC[N+](CC)(CC)CC)c1OCC[N+](CC)(CC)CC` [Gallamine triethiodide] returned a glomerular separation in assay [1] of 1.13 ± 0.48. In addition, the glomerular width in assay [2] was determined as 1.03 ± 0.04. The “fraction of imaged embryos annotated as normal kidney” value (shortened to “fraction of imaged embryos annotated”) in assay [3] turned out to be 0.833. For the same compound, in assay [4], the “pronephric angle neck segment” value turned out to be 0.998 ± 0.034.
As for `Cc1cccc(Nc2ccncc2S(=O)(=O)NC(=O)NC(C)C)c1` [Torsemide], in assay [1], the glomerular separation was determined as 1.12 ± 0.3. Further, in assay [2], the glomerular width was 0.95 ± 0.015. Further, the “fraction of imaged embryos annotated” value in assay [3] is 1. Moreover, in assay [4], the “pronephric angle neck segment” value is 0.905 ± 0.03.
Regarding `CN(C)C(=N)NC(=N)N` [Metformin hydrochloride], the glomerular separation in assay [1] was 0.804 ± 0.19. Also, the glomerular width in assay [2] came out at 0.93 ± 0.035. In addition, the “fraction of imaged embryos annotated” value in assay [3] stood at 0.833. Moreover, the “pronephric angle neck segment” value in assay [4] was 1.08 ± 0.042.
In turn, `CC(C)[N+](C)(CCOC(=O)C1c2ccccc2Oc2ccccc21)C(C)C` [Propantheline bromide] registered a glomerular separation in assay [1] of 1.29 ± 0.47. This compound gave a glomerular width in assay [2] of 0.966 ± 0.062. For the same compound, in assay [3], the “fraction of imaged embryos annotated” value was determined as 0.667. Also, in assay [4], the “pronephric angle neck segment” value amounted to 0.942 ± 0.01.
The like results for `C[n+]1ccccc1/C=N/O` [Pralidoxime chloride] were, in that order, 0.691 ± 0.38, 0.9582 ± 0.0035, 0.833 and 1.039 ± 0.01.
`COC(=O)C1=C(C)NC(C)=C(C(=O)OC2CCCN(Cc3ccccc3)C2)C1c1cccc([N+](=O)[O-])c1` (stereo not drawn) [Benidipine hydrochloride] came in with a glomerular separation in assay [1] of 4.55 ± 0.53. Further, the glomerular width in assay [2] is 0.7 ± 0.061. Moreover, the “fraction of imaged embryos annotated” value in assay [3] turned out to be 0. Moreover, in assay [4], the “pronephric angle neck segment” value worked out at 0.99 ± 0.056.
Regarding `CC[C@H]1OC(=O)C[C@@H](O)[C@H](C)[C@@H](O[C@@H]2O[C@H](C)[C@@H](O[C@H]3C[C@@](C)(O)[C@@H](O)[C@H](C)O3)[C@H](N(C)C)[C@H]2O)[C@@H](CC=O)C[C@@H](C)C(=O)/C=C/C(C)=C/[C@@H]1CO[C@@H]1O[C@H](C)[C@@H](O)[C@@H](OC)[C@H]1OC` [Tylosin], in assay [1], the glomerular separation came to 0.911 ± 0.28. Besides, in assay [2], the glomerular width came out at 0.983 ± 0.0057. Also, the “fraction of imaged embryos annotated” value in assay [3] was found to be 0.833. In addition, in assay [4], the “pronephric angle neck segment” value came to 1.005 ± 0.0099.
With `O=C(NCCO[N+](=O)[O-])c1cccnc1` [Nicorandil], the glomerular separation in assay [1] turned out to be 1.05 ± 0.44. In assay [2], this compound gave a glomerular width of 0.989 ± 0.083. The “fraction of imaged embryos annotated” value in assay [3] stood at 0.917. In addition, the “pronephric angle neck segment” value in assay [4] came out at 0.9232 ± 0.008.
Take `C[C@@H](c1ncncc1F)[C@](O)(Cn1cncn1)c1ccc(F)cc1F` [Voriconazole]: the glomerular separation in assay [1] amounted to 0.875 ± 0.21. In assay [2], this compound had a glomerular width of 1.02 ± 0.015. The “fraction of imaged embryos annotated” value in assay [3] was determined as 0.5. Moreover, the “pronephric angle neck segment” value in assay [4] came out at 1.01 ± 0.027.
With `Cc1c(O)c(=O)n(-c2ccccc2)n1C` [Antipyrine, 4-hydroxy], the glomerular separation in assay [1] stood at 1.2 ± 0.38. The same compound registered a glomerular width in assay [2] of 0.951 ± 0.064. The “fraction of imaged embryos annotated” value in assay [3] turned out to be 0.583. For the same compound, in assay [4], the “pronephric angle neck segment” value was 1.03 ± 0.028.
The corresponding values for `Cc1cc(CC(=O)O)n(C)c1C(=O)c1ccc(Cl)cc1` [Zomepirac sodium salt] are 0.83 ± 0.4, 0.811 ± 0.033, 0.273 and 1.23 ± 0.062.
In assay [1], `C[C@H](O)C(=O)Nc1c(I)c(C(=O)NC(CO)CO)c(I)c(C(=O)NC(CO)CO)c1I` [Iopamidol] came in with a glomerular separation of 0.92 ± 0.3. This compound registered a glomerular width in assay [2] of 0.9773 ± 0.007. In assay [3], the “fraction of imaged embryos annotated” value came to 0.833. The “pronephric angle neck segment” value in assay [4] is 1.01 ± 0.038.
The corresponding values for `CN1CCN(C(c2ccccc2)c2ccccc2)CC1` [Cyclizine hydrochloride] are 0.835 ± 0.14, 0.9853 ± 0.0046, 0.833 and 0.952 ± 0.018.
As to `CCCN(CCC)S(=O)(=O)c1ccc(C(=O)O)cc1` [Probenecid], the glomerular separation in assay [1] amounted to 1.41 ± 0.61. The same compound came in with a glomerular width in assay [2] of 0.907 ± 0.091. Moreover, the “fraction of imaged embryos annotated” value in assay [3] turned out to be 0.833. In addition, the “pronephric angle neck segment” value in assay [4] is 0.915 ± 0.028.
`CSc1ccc2c(c1)C(N1CCN(C)CC1)Cc1ccccc1S2` (stereo not drawn) [Methiothepin maleate] came in with a glomerular separation in assay [1] of 1.06 ± 0.38. Also, in assay [2], the glomerular width is 1.01 ± 0.045. Besides, the “fraction of imaged embryos annotated” value in assay [3] was 0.833. For the same compound, in assay [4], the “pronephric angle neck segment” value turned out to be 0.976 ± 0.034.
The corresponding values for `O=C(c1ccc(F)cc1)C1CCN(CCn2c(=O)[nH]c3ccccc3c2=O)CC1` [Ketanserin tartrate hydrate] are 0.846 ± 0.25, 0.939 ± 0.021, 0.833 and 1.03 ± 0.046.
In assay [1], `CO[C@H]1/C=C/O[C@@]2(C)Oc3c(C)c(O)c4c(O)c(c(/C=N/N5CCN(C)CC5)c(O)c4c3C2=O)NC(=O)/C(C)=C\C=C\[C@H](C)[C@H](O)[C@@H](C)[C@@H](O)[C@@H](C)[C@H](OC(C)=O)[C@@H]1C` [Rifampicin] returned a glomerular separation of 1.08 ± 0.28. For the same compound, the glomerular width in assay [2] was found to be 1.02 ± 0.018. For the same compound, in assay [3], the “fraction of imaged embryos annotated” value worked out at 0.833. Further, the “pronephric angle neck segment” value in assay [4] is 0.991 ± 0.022.
Turning to `COc1cc(C(=O)OCCCN2CCCN(CCCOC(=O)c3cc(OC)c(OC)c(OC)c3)CC2)cc(OC)c1OC` [Dilazep dihydrochloride], the glomerular separation in assay [1] stood at 1 ± 0.36. The same compound yielded a glomerular width in assay [2] of 0.986 ± 0.055. The “fraction of imaged embryos annotated” value in assay [3] is 0.75. Also, in assay [4], the “pronephric angle neck segment” value stood at 1.08 ± 0.089.
The compound `CN(CCCN1c2ccccc2CCc2ccccc21)CC(=O)c1ccc(Cl)cc1` [Lofepramine] returned a glomerular separation in assay [1] of 1.23 ± 0.38. In assay [2], this compound returned a glomerular width of 0.98 ± 0.035. In addition, the “fraction of imaged embryos annotated” value in assay [3] is 0.917. For the same compound, the “pronephric angle neck segment” value in assay [4] amounted to 1.09 ± 0.011.
As for `CN1CCCN=C1/C=C/c1cccc(O)c1` [Oxantel pamoate], the glomerular separation in assay [1] came to 0.88 ± 0.16. Also, the glomerular width in assay [2] is 1.012 ± 0.0033. Further, in assay [3], the “fraction of imaged embryos annotated” value was found to be 0.917. Further, the “pronephric angle neck segment” value in assay [4] was 1.03 ± 0.034.
Turning to `NC(=O)N1c2ccccc2CC(=O)c2ccccc21` [Oxcarbazepine], in assay [1], the glomerular separation turned out to be 0.94 ± 0.28. This compound registered a glomerular width in assay [2] of 1 ± 0.035. In assay [3], the “fraction of imaged embryos annotated” value is 0.833. For the same compound, the “pronephric angle neck segment” value in assay [4] amounted to 0.9454 ± 0.0088.
The compound `CN(C)CC/C=C1/c2ccccc2COc2ccc(CC(=O)O)cc21` [Olopatadine hydrochloride] gave a glomerular separation in assay [1] of 0.914 ± 0.34. Further, the glomerular width in assay [2] stood at 0.97 ± 0.013. Further, the “fraction of imaged embryos annotated” value in assay [3] came out at 0.833. In assay [4], the “pronephric angle neck segment” value was determined as 1.03 ± 0.025.
The corresponding values for `CCOc1ccc(Cc2nccc3cc(OCC)c(OCC)cc23)cc1OCC` [Ethaverine hydrochloride] are 0.975 ± 0.28, 1.1 ± 0.081, 0.583 and 0.989 ± 0.061.
On to `CC(=O)NC[C@H]1CN(c2ccc(N3CCOCC3)c(F)c2)C(=O)O1` [Linezolid], for which the glomerular separation in assay [1] came to 0.987 ± 0.23. The glomerular width in assay [2] was 1.02 ± 0.019. Also, the “fraction of imaged embryos annotated” value in assay [3] was 0.917. For the same compound, the “pronephric angle neck segment” value in assay [4] came out at 0.936 ± 0.029.
In turn, `CC[C@H]1OC(=O)[C@H](C)[C@@H](O[C@H]2C[C@@](C)(OC)[C@@H](O)[C@H](C)O2)[C@H](C)[C@@H](O[C@@H]2O[C@H](C)C[C@H](N(C)C)[C@H]2O)[C@](C)(O)C[C@@H](C)[C@@H]2N[C@@H](COCCOC)O[C@H]([C@H]2C)[C@]1(C)O` [Dirithromycin] registered a glomerular separation in assay [1] of 1 ± 0.51. The same compound gave a glomerular width in assay [2] of 0.964 ± 0.041. Also, in assay [3], the “fraction of imaged embryos annotated” value was determined as 1. The “pronephric angle neck segment” value in assay [4] is 0.981 ± 0.065.
The like results for `CCN1CCCC1CNC(=O)c1cc(S(=O)(=O)CC)c(N)cc1OC` (stereo not drawn) [Amisulpride] were, in that order, 0.971 ± 0.31, 1.04 ± 0.042, 0.9 and 0.9586 ± 0.0016.
The like results for `C#C[C@]1(O)CC[C@H]2[C@@H]3CCc4cc(OC)ccc4[C@H]3CC[C@@]21C` [Ethynylestradiol 3-methyl ether] were, in that order, 0.896 ± 0.42, 1.038 ± 0.0014, 0.833 and 1.03 ± 0.013.

The values above are taken from the supplement of paper PMC7366291.
